In the supplement of paper PMC10127200:
Where a name gives a salt, the structure may show the parent alone.

Key:
Assay in all cases: Euclidean distance of Cell Painting phenotypic profile (signed KS, 77 features) to DMSO centroid (dimensionless distance); higher = stronger phenotypic change vs DMSO (phenoactivity)
Settings in all cases: 48 h; 5 or 10 uM (library dependent)
786-O = test system: 786-O
How it was run: (§1)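 Harmony extracted 77 features from 20X confocal images (9 fields/well) of stained cells, scoring each as a signed Kolmogorov-Smirnov statistic against same-plate vehicle wells. The cells, five cancer lines and a healthy fibroblast line, had received library compounds for 48 h at 10 or 5 uM depending on library, with 0.1% DMSO final. Phenoactivity is the Euclidean distance from each plate-position-corrected, correlation-weighted, top-dose replicate-averaged profile to the median vehicle profile.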

A549 = test system: A549
How it was run: as §1

DU145 = test system: DU145
How it was run: as §1

FB = test system: FB
How it was run: as §1

HEPG2 = test system: HEPG2
How it was run: as §1

OVCAR4 = test system: OVCAR4
How it was run: as §1

| Compound | Euclidean distance (786-O) | Euclidean distance (A549) | Euclidean distance (DU145) | Euclidean distance (FB) | Euclidean distance (HEPG2) | Euclidean distance (OVCAR4) |
| --- | --- | --- | --- | --- | --- | --- |
| CC(=O)Nc1ccc(Cc2ccc(NC(C)=O)cc2)cc1 | 1.08 | 2.27 | 0.674 | 0.9 | 0.667 | 1.25 |
| OC(c1ccccc1)(c1ccccc1)C1CCNCC1 [Azacyclonol] | 2.95 | 2.91 | 3.75 | 3.06 | 2.31 | 3.18 |
| COc1ccc(CN2CCNCC2)c(OC)c1OC [Trimetazidine dihydrochloride] | 0.784 | 0.96 | 0.805 | 0.719 | 0.412 | 1.08 |
| Oc1cc(Cl)ccc1Oc1ccc(Cl)cc1Cl [Triclosan] | 0.695 | 0.668 | 0.877 | 1.15 | 0.546 | 1.07 |
| C/C(=C\c1csc(C)n1)[C@@H]1C[C@@H]2O[C@]2(C)CCC[C@H](C)[C@H](O)[C@@H](C)C(=O)C(C)(C)[C@@H](O)CC(=O)O1 [Epothilone B] | 2.58 | 2.49 | 3.95 | 2.82 | 1.98 | 2.11 |
| Cc1sc2c(c1C)C(c1ccc(Cl)cc1)=N[C@@H](CC(=O)OC(C)(C)C)c1nnc(C)n1-2 | 3.44 | 2.14 | 2.03 | 3.52 | 1.96 | 1.96 |
| CC(C)N(CCNC(=O)CN1CCCC1=O)C(C)C [Pramiracetam] | 1.35 | 1.08 | 0.543 | 0.932 | 0.534 | 0.853 |
| C[C@@H]1O[C@@H](O[C@H]2C[C@@H](O)[C@]3(CO)[C@H]4[C@H](O)C[C@]5(C)[C@@H](C6=CC(=O)OC6)CC[C@]5(O)[C@@H]4CC[C@]3(O)C2)[C@H](O)[C@H](O)[C@H]1O [Ouabain] | 6.72 | 6.03 | 6.56 | 4.56 | 3.34 | 7.06 |
| CCCN1CCO[C@@H]2c3cc(O)ccc3OC[C@H]21 | 0.455 | 0.629 | 0.762 | 0.945 | 0.824 | 0.818 |
| CCN(CC)CCOC(=O)C(O)(c1ccccc1)c1ccccc1 [Benactyzine hydrochloride] | 1.27 | 0.786 | 1.33 | 0.83 | 0.592 | 1.71 |
| CCC12C=CCN3CC[C@@]4(c5ccc(OC)cc5N(C)[C@H]4[C@@](O)(C(=O)OC)[C@@H]1OC(C)=O)[C@@H]32 (stereo not given in full) [Vindoline] | 1.01 | 0.491 | 0.771 | 0.943 | 0.607 | 0.946 |
| Cc1cc(C(C#N)c2ccc(Cl)cc2)c(Cl)cc1NC(=O)c1cc(I)cc(I)c1O (stereo not given) [Closantel] | 1.21 | 0.707 | 0.758 | 0.654 | 0.749 | 0.648 |
| COc1cc2c(cc1OC)[C@@]13CCN4CC5=CCO[C@H]6CC(=O)N2[C@H]1[C@H]6[C@H]5C[C@H]43 [Brucine sulfate salt hydrate] | 1.36 | 0.862 | 0.987 | 1.47 | 0.722 | 0.846 |
| CC(C)(C)c1cc(C=C(C#N)C#N)cc(Br)c1O | 1.41 | 1.74 | 0.863 | 1.1 | 1.39 | 1.52 |
| O=C(Oc1ccc([N+](=O)[O-])cc1)N1CCC(C(O)(c2ccc3c(c2)OCO3)c2ccc3c(c2)OCO3)CC1 | 1.24 | 1.34 | 1.4 | 1.86 | 1.15 | 1.12 |
| COC(=O)C[C@](O)(CCC(C)(C)O)C(=O)O[C@@H]1C(OC)=C[C@]23CCCN2CCc2cc4c(cc2[C@H]13)OCO4 [Harringtonine] | 3.42 | 3.22 | 4.37 | 3.78 | 3.46 | 3.73 |
| C=C1C[C@@H]2[C@H](CC[C@]3(C)C(=O)CC[C@@H]23)[C@@]2(C)C=CC(=O)C=C12 [Exemestane] | 1.7 | 1.06 | 0.488 | 1 | 0.7 | 1.37 |
| C[C@]12CC[C@@H]3c4ccc(OC(=O)N(CCCl)CCCl)cc4CC[C@H]3[C@@H]1CC[C@@H]2OP(=O)(O)O [Estramustine phosphate sodium] | 1.21 | 0.586 | 0.548 | 0.917 | 0.766 | 0.779 |
| CC(C)NCC(O)c1ccccc1Cl (stereo not given) [Clorprenaline HCl] | 1.06 | 1.11 | 0.599 | 1.22 | 0.405 | 1.29 |
| O=C1CC[C@@]2(O)[C@H]3Cc4ccc(O)c5c4[C@@]2(CCN3CC2CC2)[C@H]1O5 [Naltrexone HCl] | 1.26 | 0.818 | 0.868 | 0.982 | 1.84 | 1.99 |
| CC(C)(O)C(Cl)(Cl)Cl [Chlorobutanol] | 1.34 | 1.04 | 1.02 | 0.61 | 0.725 | 2 |
| CNC1CC(N)C(O)C(OC2OC(CO)C(O)C3OC4(OC(C(N)CO)C(O)C(O)C4O)OC23)C1O (stereo not given) [Hygromycin B] | 1.63 | 1.19 | 1.02 | 2.53 | 1.3 | 1.24 |
| Cc1ccccc1-n1c(CF)nc2ccc(N)cc2c1=O [Afloqualone] | 0.926 | 0.643 | 0.714 | 1.21 | 0.422 | 0.949 |

| Compound | Euclidean distance (786-O) | Euclidean distance (A549) | Euclidean distance (DU145) | Euclidean distance (FB) | Euclidean distance (HEPG2) | Euclidean distance (OVCAR4) |
| --- | --- | --- | --- | --- | --- | --- |
| C[C@]12CC[C@H](O)C[C@@H]1CC[C@@H]1[C@@H]2CC[C@]2(C)C(=O)CC[C@@H]12 [Epiandrosterone] | 1.32 | 1.2 | 0.784 | 1.34 | 0.785 | 0.989 |
| CC(C)=CCOc1c2occc2cc2ccc(=O)oc12 [Imperatorin] | 1.11 | 0.594 | 0.803 | 0.939 | 0.503 | 1.32 |
| C=CC1CN2CCC1CC2C(O)c1ccnc2ccccc12 (stereo not given) | 1.34 | 0.884 | 1.11 | 0.875 | 0.638 | 1.13 |
| c1cc2c(cc1[C@H]1OC[C@H]3[C@@H]1CO[C@@H]3c1ccc3c(c1)OCO3)OCO2 [Sesamin] | 1.03 | 0.791 | 0.678 | 1.13 | 2.07 | 1.1 |
| Cc1ccccc1-n1c(Cn2ncc3c(N)ncnc32)nc2cccc(C)c2c1=O | 0.868 | 0.946 | 1.12 | 0.901 | 2.23 | 1.03 |
| CN1c2ccccc2C(NCCCCCCC(=O)O)c2ccc(Cl)cc2S1(=O)=O (stereo not given) [Tianeptine sodium] | 1.2 | 0.593 | 0.767 | 1.05 | 0.471 | 1.36 |
| C=C1[C@@H](C)[C@H]2[C@H](Cc3ccccc3)NC(=O)[C@]23[C@H](OC(C)=O)/C=C/[C@@](C)(O)C(=O)[C@@H](C)C/C=C/[C@H]3[C@@H]1O [Cytochalasin D] | 4.23 | 3.63 | 3.2 | 4.07 | 2.24 | 3.87 |
| CC(=O)Nc1ccc(OC[C@](C)(O)C(=O)Nc2ccc([N+](=O)[O-])c(C(F)(F)F)c2)cc1 [Andarine] | 1.46 | 1.78 | 0.858 | 0.758 | 0.703 | 1 |
| CCNC(=O)C[C@@H]1N=C(c2ccc(Cl)cc2)c2cc(OC)ccc2-n2c(C)nnc21 | 1.96 | 1.78 | 1.76 | 3.4 | 1.26 | 1.66 |
| CCOc1ccccc1-n1c(C(C)N2CCN(C(=O)COc3ccc(Cl)cc3)CC2)nc2ccccc2c1=O (stereo not given) [Erastin] | 3.85 | 1.31 | 1.34 | 3.12 | 1.68 | 2.13 |
| Fc1cc(F)c2c(c1)[C@H]1C=CC[C@H]1C(c1cccnc1)N2 (stereo not given in full) [Golgicide A] | 0.733 | 0.432 | 0.82 | 1.04 | 0.802 | 0.985 |
| C[N+]1(C)[C@@H]2C[C@@H](OC(=O)[C@H](CO)c3ccccc3)C[C@H]1[C@@H]1O[C@@H]12 [Methscopolamine] | 0.909 | 0.693 | 0.721 | 0.773 | 0.666 | 1.04 |
| CCC1(C)CC(=O)NC(=O)C1 [Bemegride] | 0.845 | 0.616 | 0.948 | 0.603 | 0.381 | 0.793 |
| CN1[C@H]2C[C@H](OC(=O)[C@H](CO)c3ccccc3)C[C@@H]1[C@@H](O)C2 [Anisodamine Hydrobromide] | 0.645 | 0.397 | 2.62 | 1.12 | 0.513 | 0.688 |
| CO[C@H]1CC[C@@H](O[C@H]2C[C@H]([C@]3(C)CC[C@]4(C[C@H](O)[C@@H](C)[C@@H]([C@@H](C)/C=C(\C)C(=O)[C@H](C)C[C@H](C)C(=O)O)O4)O3)O[C@]3(O[C@@H]([C@H]4O[C@@](O)(CO)[C@H](C)C[C@@H]4C)C[C@@H]3C)[C@@H]2C)O[C@@H]1C [Nanchangmycin] | 3.94 | 1.41 | 2.28 | 4.66 | 3.85 | 1.11 |
| Cc1cc(C2=NOC(c3cc(Cl)cc(Cl)c3)(C(F)(F)F)C2)ccc1C(=O)NCC(=O)NCC(F)(F)F (stereo not given) [Fluralaner] | 1.38 | 1.29 | 1.17 | 1.44 | 0.786 | 1.36 |
| CNCC(O)c1ccc(O)cc1 (stereo not given) [Synephrine HCl] | 0.581 | 0.451 | 0.914 | 0.485 | 0.371 | 1.27 |
| COc1ccc2c3c([nH]c2c1)C(C)=NCC3 [Harmaline] | 1.25 | 0.845 | 1.34 | 1.09 | 0.398 | 1.37 |
| CCOC(=O)Nc1ccc(NCc2ccc(F)cc2)cc1N [Retigabine 2HCl] | 0.771 | 1.35 | 0.995 | 0.958 | 0.601 | 0.882 |
| CN[C@@H]1[C@@H](O)[C@@H](O[C@@H]2[C@@H](O)[C@H](O[C@H]3O[C@H]([C@@H](C)O)[C@@H](O)[C@H](O)[C@H]3N)[C@@H](N)C[C@H]2N)OC[C@]1(C)O [Geneticin (G418 Sulfate)] | 1.73 | 0.917 | 1.4 | 1.24 | 1.23 | 1.53 |
| Cn1c(CCCCCCC(=O)NO)nc2cc(N(CCCl)CCCl)ccc21 [Tinostamustine(EDO-S101)] | 3.61 | 3.53 | 3.45 | 2.57 | 2.74 | 3.16 |
| CN(C)NC(=O)CCC(=O)O [Daminozide] | 0.626 | 0.507 | 0.706 | 0.873 | 0.742 | 1.16 |
